# Data: PubChem BioAssay
# Calls of active or inactive are those of the source. Unless noted, no rule for the calls is given here.
# How the values were obtained:
# [1] = resazurin metabolic signal in HepG2 cells – cell-based, resazurin fluorescence, 24 h, PK04 Diversity Set, profiling panel (AID 1172); conditions: HepG2 viability, higher = more signal; also: test concentration not given here
# [2] = budding yeast growth changes without added modifier – OD600, strain BY4716, 24 h, basal condition, primary screen (AID 1173); conditions: S. cerevisiae BY4716 growth, OD600, 24 h; higher = more signal, called active from +8 up or from −8 down
# [3] = viability profiling in MM1S myeloma cells – cell-based, resazurin fluorescence, basal, 24 h, PK04 Diversity Set, profiling panel (AID 1174); conditions: higher = more signal, called active from +8 up or from −8 down;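 also: MM1S multiple myeloma cell line; test concentration not given here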
# [4] = molecular target: Dihydroorotate dehydrogenase (quinone), mitochondrial (Plasmodium falciparum (isolate 3D7)) (UniProt Q08210); assay: inhibition of P. falciparum DHODH – biochemical, C-terminal His tag, absorbance 600 nm, primary screen (AID 1175); conditions: PfDHODH enzyme, DCIP absorbance 600 nm; higher = more signal, called active from +8 up or from −8 down;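 also: recombinant parasite enzyme with a five histidine tag at its C terminus; test concentration not given here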
# [5] = inhibition of PAO1 biofilm formation – strain PAO1, LB-PBS medium, absorbance 600 nm, primary screen (AID 1176); also: test concentration not given here; conditions: P. aeruginosa PAO1 growth/biofilm, A600, 12 h; higher = more signal
# [6] = growth modulation of vineyard yeast isolate – strain RM11-1a, OD600, basal, 24 h, primary screen (AID 1177);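 also: cultures grown under basal conditions with no added stressor; test concentration not given here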; conditions: S. cerevisiae RM11-1a growth, OD600, 24 h; higher = more signal, called active from +8 up or from −8 down
# [7] = growth of efflux-deficient E. coli DRC39 – strain DRC39, OD650, 24 h, E. coli filamentation inducers, primary screen (AID 1178);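 also: growth measured as culture turbidity by optical density at 650 nm; test concentration not given here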; conditions: E. coli DRC39 acrAB, higher = more signal, called active from +8 up or from −8 down
# [8] = growth of efflux-deficient E. coli DRC39 – strain DRC39, OD650, 48 h, E. coli filamentation inducers, primary screen (AID 1179);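 also: screen aims at cell division blockers that make cells filament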; conditions: E. coli DRC39 delta-acrAB growth, higher = more signal, called active from +8 up or from −8 down
# [9] = viability profiling in RPMI8226 myeloma cells – cell-based, resazurin fluorescence, basal, 24 h, PK04 Diversity Set, profiling panel (AID 1180); conditions: higher = more signal;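 also: RPMI8826 multiple myeloma cell line at 5000 cells per well; test concentration not given here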
# [10] = molecular target: E3 ubiquitin-protein ligase XIAP (Homo sapiens) (UniProt P98170); assay: small molecules binding XIAP protein – biophysical, small-molecule microarray, fluorescence 635 nm, primary screen (AID 1181); conditions: higher = more signal;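 also: score merges 667 nm emission and signal to noise over triplicate slides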
# Sequence of E3 ubiquitin-protein ligase XIAP (Homo sapiens) (P98170 whole entry, looked up): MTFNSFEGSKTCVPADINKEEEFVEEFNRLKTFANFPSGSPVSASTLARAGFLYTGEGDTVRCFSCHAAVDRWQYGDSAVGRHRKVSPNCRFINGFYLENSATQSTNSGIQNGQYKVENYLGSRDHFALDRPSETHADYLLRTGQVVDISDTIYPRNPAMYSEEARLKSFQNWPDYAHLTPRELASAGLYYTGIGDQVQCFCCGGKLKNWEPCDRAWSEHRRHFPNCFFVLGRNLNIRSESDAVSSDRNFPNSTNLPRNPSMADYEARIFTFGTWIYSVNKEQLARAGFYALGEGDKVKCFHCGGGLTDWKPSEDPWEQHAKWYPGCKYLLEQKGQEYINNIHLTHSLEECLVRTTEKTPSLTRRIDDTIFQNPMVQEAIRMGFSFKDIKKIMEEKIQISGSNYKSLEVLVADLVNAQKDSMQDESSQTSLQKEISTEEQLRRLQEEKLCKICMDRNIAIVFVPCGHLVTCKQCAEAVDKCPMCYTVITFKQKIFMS
# Sequence of Dihydroorotate dehydrogenase (quinone), mitochondrial (Plasmodium falciparum (isolate 3D7)) (Q08210 whole entry, looked up): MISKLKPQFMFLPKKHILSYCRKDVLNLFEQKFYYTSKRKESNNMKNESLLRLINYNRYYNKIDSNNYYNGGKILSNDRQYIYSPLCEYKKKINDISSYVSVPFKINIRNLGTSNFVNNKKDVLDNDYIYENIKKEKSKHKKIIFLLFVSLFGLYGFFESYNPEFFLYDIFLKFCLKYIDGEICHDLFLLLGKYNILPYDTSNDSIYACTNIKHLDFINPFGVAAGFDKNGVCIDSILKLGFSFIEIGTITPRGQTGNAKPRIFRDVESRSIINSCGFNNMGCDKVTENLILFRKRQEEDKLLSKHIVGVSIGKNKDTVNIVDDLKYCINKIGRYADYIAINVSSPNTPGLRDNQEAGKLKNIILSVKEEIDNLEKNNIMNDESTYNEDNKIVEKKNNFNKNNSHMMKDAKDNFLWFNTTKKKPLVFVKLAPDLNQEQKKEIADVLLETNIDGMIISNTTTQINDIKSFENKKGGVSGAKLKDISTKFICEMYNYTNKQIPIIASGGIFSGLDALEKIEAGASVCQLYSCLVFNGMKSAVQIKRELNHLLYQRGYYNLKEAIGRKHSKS
SMILES,z-score [1],z-score [2],z-score [3],composite z-score [4],z-score [5],z-score [6],z-score [7],z-score [8],z-score [9],composite z-score [10]
COc1ccc(C(O)C2C=CC3C(=O)N(c4ccccc4)C(=O)C3N2Nc2ccc([N+](=O)[O-])cc2)c2ccccc12 (stereo not given),0.248,0.0244 (inactive),-0.121 (inactive),0.767 (inactive),2.53 (inactive),0.0842 (inactive),-0.901 (inactive),-0.219 (inactive),-0.322,0.312
CCN(CC)c1ccc(N2CC=CC34O[C@@H]5C=CCCOC(=O)C5[C@H]3C(=O)N(C(C)CO)[C@@H]4C2=O)cc1 (stereo not given in full),0.452,-0.315 (inactive),0.172 (inactive),-0.0558 (inactive),0.398 (inactive),0.126 (inactive),-0.491 (inactive),-0.693 (inactive),0.399,0.741
O=C1OCCC=C[C@H]2OC34C=CCN(c5ccc6ccccc6c5)C(=O)[C@H]3N(CCO)C(=O)[C@@H]4C12 (stereo not given in full),0.523,-0.783 (inactive),-1.23 (inactive),-3.6 (inactive),0.345 (inactive),0.0789 (inactive),-1.26 (inactive),-1.42 (inactive),-0.796,-0.248
COC(=O)[C@H](Cc1ccccc1)N1CC2=CCCC=C[C@@H]2[C@H]1[C@H](O)Cc1ccccc1,0.272,-1.7 (inactive),0.612 (inactive),-0.313 (inactive),-0.565 (inactive),-0.77 (inactive),-0.337 (inactive),-0.27 (inactive),0.0722,0.104
[N-]=[N+]=Nc1ccccc1[C@H]1OC(c2ccc(OCCCO)cc2)=N[C@@]1(Cc1ccccc1)C(=O)NCC(O)CO (stereo not given in full),1.21,-1.65 (inactive),-1.21 (inactive),-0.0513 (inactive),-1.08 (inactive),0.972 (inactive),0.413 (inactive),0.318 (inactive),-1.28,0.0487
C=CCN1C(=O)[C@]2(O[C@H](CCn3cc([C@H](O)c4ccccc4)nn3)[C@@H]([Si](C)(C)c3ccc(OC)cc3)[C@@H]2C)c2cc(NC(=O)c3ccc(OC)cc3)ccc21,-1.66,-0.971 (inactive),-3.65 (inactive),0.717 (inactive),1.59 (inactive),1.11 (inactive),0.517 (inactive),0.418 (inactive),-3.68,-0.02
O=C1N(CCS(=O)(=O)c2ccccc2)c2ccccc2C[C@]12N=C(c1ccc(OCCCO)cc1)O[C@@H]2c1ccccc1,-0.285,0.376 (inactive),-2.11 (inactive),-2.58 (inactive),0.575 (inactive),2.74 (inactive),0.39 (inactive),-0.0504 (inactive),-0.885,0.311
C[N+](C)(C)CCCC[C@@H]1NC(=O)[C@@H]2C[C@H](C(=O)NCc3ccc(F)cc3)[C@H](c3ccc(O)cc3)N2C1=O,-0.348,0.628 (inactive),0.0125 (inactive),0.0528 (inactive),0.683 (inactive),0.506 (inactive),0.426 (inactive),0.577 (inactive),0.276,0.0223
CCOC(=O)C1=C[C@@H](C(C)(C)C)N(S(=O)(=O)c2ccc(C)cc2)[C@H]1c1ccc(C#N)cc1,-0.718,2.25 (inactive),-0.153 (inactive),-0.158 (inactive),0.16 (inactive),1.56 (inactive),-0.264 (inactive),-0.361 (inactive),-1.22,-0.0559
CN(C)CCCNC(=O)[C@@]1(Cc2ccccc2I)c2ccccc2C(=O)N(C2CCCCC2)[C@H]1c1ccc(CO)cc1,-6.39,-8.03 (active),-8.24 (active),0.201 (inactive),0.36 (inactive),0.996 (inactive),0.675 (inactive),-0.707 (inactive),-6.58,0.223
C=CCC(OC(C)=O)[C@@H]1[C@@H](N(Cc2ccc(-c3cccc(C(F)(F)F)c3)o2)C(=O)Cc2ccc(F)cc2)c2cc(OCCCO)ccc2N1C(=O)Cc1ccc2ccccc2c1 (stereo not given in full),0.533,0.658 (inactive),0.647 (inactive),-1.35 (inactive),1.13 (inactive),-0.245 (inactive),-0.241 (inactive),-0.088 (inactive),0.0748,-0.132
C=C(/C(=C/C[C@@H](OC(C)=O)c1cccc(OCCO)c1)c1cnc2ccccc2c1)C(C)C,-0.682,-0.517 (inactive),-0.421 (inactive),-3.98 (inactive),-0.104 (inactive),0.183 (inactive),0.12 (inactive),-0.406 (inactive),0.213,-0.157
O=C(NCCN1CCOCC1)[C@@H]1c2ccccc2C(=O)N(Cc2ccc(OC(F)(F)F)cc2)[C@H]1c1ccc(CO)cc1,-0.129,-0.559 (inactive),0.0245 (inactive),-0.0449 (inactive),0.925 (inactive),-0.449 (inactive),0.248 (inactive),-0.322 (inactive),0.546,0.0151
COCCOC(=O)N1C(=O)[C@@]2(c3cc(C#CCC(C(=O)OC)C(=O)OC)ccc31)[C@H](C(=O)Nc1nc3ccccc3s1)[C@H]1C(=O)O[C@H](c3ccccc3)[C@H](c3ccccc3)N1[C@@H]2c1ccc(O)cc1,-0.218,0.945 (inactive),-0.0585 (inactive),0.863 (inactive),0.678 (inactive),0.404 (inactive),0.378 (inactive),-0.186 (inactive),-0.577,0.286
CCCCC(=C=CC[C@H](O)c1ccc(CO)o1)CCO,-0.585,-0.976 (inactive),0.0305 (inactive),-0.776 (inactive),0.224 (inactive),0.648 (inactive),-0.312 (inactive),-0.409 (inactive),-0.34,-0.0663
[N-]=[N+]=NCc1ccccc1[C@@H]1OC(c2ccc(OCCCO)cc2)=N[C@]1(Cc1ccccc1N=[N+]=[N-])C(=O)O,0.495,-3.6 (inactive),0.589 (inactive),0.454 (inactive),1.42 (inactive),0.783 (inactive),2.32 (inactive),0.499 (inactive),-0.0845,0.104
N#Cc1ccc(-c2cccc(=O)o2)cc1,-0.518,-0.923 (inactive),0.141 (inactive),-0.578 (inactive),0.0767 (inactive),0.719 (inactive),-1.1 (inactive),-0.0301 (inactive),-0.389,-0.0085
O=C(O)[C@H](Cc1ccccc1)n1cc(C2(O)CCCCC2)nn1,-0.466,-0.415 (inactive),-0.625 (inactive),-1.6 (inactive),0.055 (inactive),-0.563 (inactive),-0.128 (inactive),-0.477 (inactive),-0.88,-0.0668
COc1ccc([Si](C)(C)[C@H]2[C@H](CC(=O)N3Cc4ccccc4C[C@H]3CO)O[C@@]3(C(=O)N(C)c4c(Br)cc(C)cc43)[C@@H]2C)cc1,-4.15,0.915 (inactive),-6.33 (inactive),0.973 (inactive),1.72 (inactive),3.17 (inactive),-0.652 (inactive),-0.984 (inactive),-6.22,-0.134
CCCc1cc2c(n1CCc1ccc(Cl)cc1)C(C)C1CN(C(=O)c3ccccc3)C(C)(C(=O)OC)C21 (stereo not given),-1.19,0.736 (inactive),-2.85 (inactive),-0.823 (inactive),0.659 (inactive),1.09 (inactive),-1.34 (inactive),-1.33 (inactive),-1.98,0.527
